# Bioassay records: PubChem, National Center for Advancing Translational Sciences (NCATS)
# FLuc modulator = counter-screen for miR-21 project: firefly luciferase inhibitors or activators | purified FLuc, Km substrates, luminescence inhibition | Potency, µM (series often up to 57.5 µM), actives largely listed as inhibitors | hit rate 6.9% among 360,000; also: nearly all actives have a fitted effect of over 55% in size
# Target sequence (P08659 whole entry, looked up): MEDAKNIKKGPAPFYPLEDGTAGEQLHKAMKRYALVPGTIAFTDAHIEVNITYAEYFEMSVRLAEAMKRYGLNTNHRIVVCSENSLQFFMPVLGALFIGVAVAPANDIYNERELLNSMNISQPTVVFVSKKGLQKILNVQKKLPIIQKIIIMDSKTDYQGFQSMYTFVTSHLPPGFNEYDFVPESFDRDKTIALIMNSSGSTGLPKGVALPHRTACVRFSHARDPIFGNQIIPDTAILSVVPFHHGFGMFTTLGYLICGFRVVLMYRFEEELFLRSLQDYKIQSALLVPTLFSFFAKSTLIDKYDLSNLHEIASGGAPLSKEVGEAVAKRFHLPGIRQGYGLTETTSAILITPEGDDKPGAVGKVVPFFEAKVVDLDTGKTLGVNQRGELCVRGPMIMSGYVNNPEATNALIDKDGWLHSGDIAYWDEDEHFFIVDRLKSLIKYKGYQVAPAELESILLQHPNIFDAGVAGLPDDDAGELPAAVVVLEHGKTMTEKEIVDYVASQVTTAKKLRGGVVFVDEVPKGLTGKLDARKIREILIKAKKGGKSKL
#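 Purified P. pyralis luciferase (10nM final) with 10uM D-luciferin and 10uM ATP (Km levels) in 50mM Tris acetate pH 7.5, 10mM Mg acetate, 0.01% Tween-20, 0.05% BSA; qHTS 6-point titration, ~60 µM downward; luminescence read.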
# NPC1 prom act = NPC1 promoter activation; Huh7 NPC1 promoter luciferase reporter, 24 h; Potency, µM (top dose mostly 9.22 µM), most hits filed as activators; hit rate 2.4% among 320,000; also: nearly all actives have a fitted effect of over 60% in size
#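 NPC1 promoter–luciferase Huh7 cells; 24 h compound; luminescence.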
# SMN2 splice up = SMN2 splice variant enhancement; HEK293 SMN2-luciferase splicing reporter, luminescence, 30-36 h; hit rate 2.8% among 210,000; Potency, µM (highest dose often 46.1 µM), hits mostly activators; also: nearly all actives have a fitted effect of over 55% in size
#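 HEK293 cells carry an SMN2 minigene-luciferase reporter in which exon 7 inclusion puts luciferase in frame. Cells were seeded at 2000 cells/well, attached for 10-12 hours, then exposed to compounds for 30-36 hours at 37C before ONE-Glo luminescence.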
# Rab9 promoter act = Rab9 promoter activation | Huh7 Rab9 promoter-luciferase reporter, luminescence, 24 h | Potency, µM (top dose mostly 9.22 µM), most hits filed as activators | hit rate 2.8% among 320,000 | AID 485297; also: nearly all actives have a fitted effect of over 60% in size
#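 Cells were plated at 1500 per well in reduced-serum medium with 10% FBS and left 2 h. Compound in DMSO was then added for 24 h at 37 °C. Reporter signal was read by luminescence after 10 min with luciferase detection reagent.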
# ELG1 genotoxic = induces genotoxicity in HEK293T cells with luciferase-tagged ELG1; hit rate 1.3% among 330,000; HEK293T ELG1-luciferase reporter, luminescence, 16 h; Potency, µM (titrated, usually from 46 µM), hits mostly activators; also: nearly all actives have a fitted effect of over 60% in size
#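 ELG1-luciferase HEK293T cells, 2,000/well; compound pinned in; 16 hr, 37 °C, 5% CO2; ONE-Glo, 30 min RT; luminescence on CCD imager.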
# Numbers stand for hits; . = inactive; ? = inconclusive; / = no result shown. The list is not random: actives were taken first. Their share in the collection is about 7.5%. Calls follow the shape of the dose curve; as a rule, active = well fitted curve in the direction sought with a large enough effect; inconclusive = small, poorly fitted or top-dose-only effect, or another doubt; inactive = no such curve, though single readings can be large; an effect the other way counts as inactive or inconclusive.
SMILES,FLuc modulator,NPC1 prom act,SMN2 splice up,Rab9 promoter act,ELG1 genotoxic
Cc1ccc(C(=O)N/N=C\C=C\c2ccccc2[N+](=O)[O-])cn1,.,.,.,.,.
COc1ccc(/C=C2\CCc3ccccc3C2=O)cc1Cn1cccn1,5.36µM,.,.,.,?
O=C(NC(=S)Nc1cccc2[nH]ncc12)c1ccccc1,?,3.2µM,?,2.5µM,.
Cc1ccn2cc(-c3cccc(NC(=O)CCC(=O)O)c3)nc2c1,0.849µM,.,/,.,.
CCCC(=O)N(CCN1CCOCC1)c1nc2c(OC)ccc(OC)c2s1,.,.,/,.,.
CN(C)c1ccc(N=C/C=C2/N(C)c3ccccc3C2(C)C)cc1,15µM,.,.,.,.
Cc1ccc(-c2cc(C(=O)N/N=C/C(Br)=C/c3ccccc3)n[nH]2)o1,24µM,.,.,.,.
COc1cccc(CNc2cc(C)nc3nc(-c4ccc(C)cc4)nn23)c1,1.69µM,/,/,/,/
Cc1ccc(S(=O)(=O)NCC(=O)NCCc2c[nH]c3ccccc23)cc1C,.,.,/,.,.
COc1ccc(/C=C2\SC(=S)N(CC(=O)N3CCN(C)CC3)C2=O)cc1,11µM,.,/,.,.
O=C(Cc1cc(=O)[nH][nH]1)N/N=C/C(Cl)=C/c1ccccc1,23.9µM,.,?,.,.
O=C(c1cc(-c2ccc(Cl)cc2Cl)on1)N1CCN(C(=O)c2ccco2)CC1,30µM,.,.,.,.
CC(C)Oc1ccc(C(=O)Nc2ccc(-c3nc4ccccc4s3)cc2)cc1,.,/,/,/,/
Cc1ccc(N=Nc2c(O)n(CN3CCOCC3)c3ccccc23)cc1,2.7µM,1.4µM,22µM,0.4µM,3.7µM
CC1CCCN(c2nc3ccsc3c(=O)s2)C1 (centres undefined),15µM,?,22µM,?,13µM
N#C/C(=C\c1ccc(OCc2cccc(C(=O)O)c2)cc1)C(=O)NCc1ccco1,30µM,0.35µM,/,0.1µM,?
O=C(Nc1nnc(SCc2ccccc2)s1)c1cccs1,?,.,?,.,15µM
O=C(Nc1nnc(-c2ccncc2)o1)c1ccccc1,?,.,.,.,.
Cc1cnc(CN(C)C(=O)CC2C(=O)NCCN2CCCc2ccccc2)[nH]1 (centres undefined),.,.,/,.,.
S=C(NCCc1ccccc1)NC1CCCCCC1,11µM,2.5µM,13µM,3.2µM,8.2µM
Nc1cccc(-c2cn3ccsc3n2)c1,21.3µM,/,/,/,/
CCC(Oc1ccccc1)C(=O)N1CCN(Cc2cc(=O)n3nc(-c4cccc(C)c4)sc3n2)CC1 (centres undefined),.,/,/,/,/
Cc1csc(NC(=O)CSCC(=O)O)c1-c1nc2ccccc2s1,.,.,/,.,.
C/C(=N\NC(=O)c1c[nH]c2ccccc12)c1ccco1,12µM,5.6µM,14µM,4µM,7.9µM
CCc1ccc(-c2nnn(CCC(=O)OC)n2)cc1,15µM,.,.,.,.
SMILES,FLuc modulator,NPC1 prom act,SMN2 splice up,Rab9 promoter act,ELG1 genotoxic
Cc1ncoc1C(=O)Nc1ccc(Oc2ccccc2)cc1,15µM,?,.,?,.
CS(=O)(=O)N1CCN(c2nc(-c3ccccc3)cs2)CC1,?,.,.,.,?
CC(=O)c1ccc(S(=O)(=O)Nc2cccc(-c3cn4c(n3)SCC4)c2)cc1,.,.,.,.,.
O=S(=O)(Nc1ccc2c(c1)OCCO2)c1cccc2nsnc12,23.9µM,.,.,.,16.4µM
CCCOc1ccc(C(=O)CCNc2cccc(Cl)c2)cc1,.,.,.,.,.
Cc1ccc(-n2nc(C(=O)N3CCN(c4cccc(C(F)(F)F)c4)CC3)c3c4ccccc4n(C)c3c2=O)cc1,.,/,.,/,/
O=C1C(Cl)=C(NCC2CCCO2)C(=O)N1CCc1ccccc1 (centres undefined),15µM,?,13µM,?,?
Cc1nc(-c2ccc(NC(=O)c3ccccc3Br)cc2)cs1,6µM,?,16µM,2.8µM,?
c1ccc(CSc2nnc(C3CCNCC3)o2)cc1,.,/,/,/,/
COc1cccc(CN=C2Nc3ccccc3CS2)c1,12µM,2.82µM,14.1µM,3.16µM,?
O=C(C1CCC(C(=O)N2CCc3ccccc32)CC1)N1CCc2ccccc21 (centres undefined),.,.,.,.,.
O=C(N/N=C/c1ccccc1OCc1ccccc1)c1cccnc1,11µM,.,.,.,.
COCCCn1c(SCC(=O)Nc2ccc(C)cc2)nc2ccccc2c1=O,24µM,.,/,.,.
O=C(COc1ccccc1)Nc1cccc2nsnc12,?,.,.,.,.
CCCCCCOc1ccc(-c2nc3ccc(Br)cc3c(=O)o2)cc1,.,/,.,/,/
O=C(CSc1ccc2nc(-c3ccccc3)cn2n1)Nc1cccc(F)c1,7.6µM,/,/,/,/
Cc1csc(CN(C)C(=O)CC2C(=O)NCCN2Cc2ccc(F)cc2Cl)n1 (centres undefined),.,.,/,.,.
CCOc1ccc(N(CC(=O)N2CCOCC2)S(=O)(=O)c2ccc(Cl)cc2)cc1,.,.,/,.,.
O=C(COC(=O)c1c(F)cccc1F)c1ccc[nH]1,17µM,.,/,.,.
Oc1ccccc1CNc1cnc2ccccc2c1,10.7µM,?,?,?,?
CCOc1ccc(C(=O)NCC(=O)OCC(=O)NC2CCCC2)cc1,.,.,.,.,.
c1cncc(Nc2nc(-c3ccncc3)cs2)c1,?,.,.,.,.
COC(=O)c1sccc1NC(=O)Nc1cccc(OC)c1,8.49µM,.,/,.,.
O=C(/C=C/Nc1ccc([N+](=O)[O-])cc1Br)c1cccc2ccccc12,2.4µM,3.2µM,5.6µM,1.1µM,?
N#C/C(=C\c1ccc2c(c1)OCCO2)C(=O)NC1CCCCC1,4.78µM,.,/,.,?
SMILES,FLuc modulator,NPC1 prom act,SMN2 splice up,Rab9 promoter act,ELG1 genotoxic
CC1CCc2c(sc(NC(=O)c3ccccc3C(=O)O)c2C#N)C1 (centres undefined),21.3µM,?,/,?,?
O=C(NC1CCCCC1)C(=S)NCCc1ccccc1,?,.,?,.,.
Cn1c(CNC(=O)C(Cc2ccccc2)NC(=O)c2ccccc2F)cc(=O)n(C)c1=O (centres undefined),.,.,/,.,.
COc1cc(/C=C2/C(=O)NN(c3cccc(F)c3)C2=O)ccc1OC(=O)c1ccco1,24µM,.,.,.,.
CCC(=O)Nc1ccc(NC(=O)CSc2nnnn2C(C)C)cc1,.,.,.,.,.
Cc1csc(NC(=O)Cc2coc3cc(C)c(C(C)C)cc23)n1,.,.,?,.,.
COc1ccc(C(=O)/C=C2/C(=O)Nc3ccccc32)c(OC)c1,8.5µM,.,/,.,.
Cc1csc(NC(=O)Cc2ccccc2Cl)n1,16.9µM,?,/,5.01µM,?
O=C(COC(=O)c1ccc2ccccc2n1)c1ccccc1,6.75µM,.,.,.,.
COc1ccc(C(=O)Nc2ccc(N3CCOCC3)c(C(F)(F)F)c2)cc1OC,?,/,.,/,/
